PubChem BioAssay AID1159580 (chemical genetic matrix, 2015)
Out of some 5,500 compounds screened, about 2,000 (36%) were called active. About 18% were inconclusive and are not listed. Cut-off read from the data, not from the text of the source: active = normalized growth mostly below about 0.91 (no sharp cut-off); inconclusive = no clear call, values can overlap the other calls; inactive = mostly above about 0.92. The list shows a part of the results.

Test: chemical genetic growth profiling, strain panel (AID 1159580);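 note: tested at 20 µM; growth read once vehicle control cultures reached saturation at 30 °C; 1 = growth at the plate median or of vehicle wells; lower values mean less growth of the strain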
Conditions: growth OD

Measured: normalized growth

C#CCCCCCCCCCCCC(O)CC(O)COC(C)=O (stereo unspecified)
inactive: S. cerevisiae deletion strains, locus YKL068W, active compounds read low 0.985 | S. cerevisiae deletion strains, locus YKL085W, strain MDH1 (second series), active compounds read low 0.964 | S. cerevisiae deletion strains, locus YKL085W, strain MDH1, active compounds read low 0.964 | S. cerevisiae deletion strains, locus YKL190W, strain CNB1, active compounds read low 0.986 | S. cerevisiae deletion strains, locus YKR091W, strain srl3, active compounds read low 0.996 | S. cerevisiae deletion strains, locus YLL001W, strain dnm1, active compounds read low 0.913 | S. cerevisiae deletion strains, locus YLR039C, strain RIC1, active compounds read low 0.976 | S. cerevisiae deletion strains, locus YLR058C, strain SHM2, active compounds read low 0.965 | S. cerevisiae deletion strains, locus YLR102C, strain apc9, active compounds read low 0.968 | S. cerevisiae deletion strains, locus YLR113W, strain HOG1, active compounds read low 0.94 | S. cerevisiae deletion strains, locus YLR262C, strain YPT6, active compounds read low 0.962 | S. cerevisiae deletion strains, locus YLR268W, strain sec22, active compounds read low 0.927 | S. cerevisiae deletion strains, locus YLR330W, strain CHS5, active compounds read low 0.981 | S. cerevisiae deletion strains, locus YLR342W, strain FKS1 (second series), active compounds read low 0.856 | S. cerevisiae deletion strains, locus YLR357W, strain rsc2, active compounds read low 0.958 | S. cerevisiae deletion strains, locus YLR370C, strain arc18, active compounds read low 0.994 | S. cerevisiae deletion strains, locus YLR371W, strain rom2, active compounds read low 0.958 | S. cerevisiae deletion strains, locus YLR384C, strain iki3, active compounds read low 0.967 | S. cerevisiae deletion strains, locus YLR418C, strain cdc73, active compounds read low 0.861 | S. cerevisiae deletion strains, locus YML016C, strain PPZ1, active compounds read low 0.978 | S. cerevisiae deletion strains, locus YML124C, strain tub3, active compounds read low 0.972 | S. cerevisiae deletion strains, locus YMR078C, strain ctf18, active compounds read low 0.954 | S. cerevisiae deletion strains, locus YMR125W, strain sto1, active compounds read low 0.908 | S. cerevisiae deletion strains, locus YMR231W, strain pep5, active compounds read low 1.01 | S. cerevisiae deletion strains, locus YMR263W, strain SAP30, active compounds read low 0.966 | S. cerevisiae deletion strains, locus YMR307W, strain GAS1, active compounds read low 0.885 | S. cerevisiae deletion strains, locus YNL067W, strain RPL9B, active compounds read low 0.928 | S. cerevisiae deletion strains, locus YNL128W, strain TEP1, active compounds read low 0.961 | S. cerevisiae deletion strains, locus YNL153C, strain GIM3, active compounds read low 0.994 | S. cerevisiae deletion strains, locus YNL183C, strain NPR1, active compounds read low 0.954 | S. cerevisiae deletion strains, locus YNL233W, strain BNI4, active compounds read low 0.906 | S. cerevisiae deletion strains, locus YNL250W, strain rad50, active compounds read low 0.946 | S. cerevisiae deletion strains, locus YNL271C, strain bni1, active compounds read low 0.942 | S. cerevisiae deletion strains, locus YNL322C, strain KRE1, active compounds read low 0.98 | S. cerevisiae deletion strains, locus YNR049C, strain mso1, active compounds read low 1.01 | S. cerevisiae deletion strains, locus YOL006C, strain TOP1, active compounds read low 0.85 | S. cerevisiae deletion strains, locus YOL012C, strain htz1 1.07 | S. cerevisiae deletion strains, locus YOL147C, strain pex11, active compounds read low 0.953 | S. cerevisiae deletion strains, locus YOR061W, strain CKA2, active compounds read low 0.893 | S. cerevisiae deletion strains, locus YOR069W, strain VPS5, active compounds read low 0.992 | S. cerevisiae deletion strains, locus YOR080W, strain dia2, active compounds read low 0.952 | S. cerevisiae deletion strains, locus YOR136W, strain idh2, active compounds read low 0.934 | S. cerevisiae deletion strains, locus YOR144C, strain elg1, active compounds read low 0.973 | S. cerevisiae deletion strains, locus YOR231W, strain MKK1, active compounds read low 1.01 | S. cerevisiae deletion strains, locus YOR290C, strain snf2, active compounds read low 0.899 | S. cerevisiae deletion strains, locus YOR316C, strain cot1, active compounds read low 0.969 | S. cerevisiae deletion strains, locus YPL055C, strain LGE1, active compounds read low 0.904 | S. cerevisiae deletion strains, locus YPL241C, strain CIN2, active compounds read low 0.983 | S. cerevisiae deletion strains, locus YPL256C, strain CLN2, active compounds read low 0.981 | S. cerevisiae deletion strains, locus YPR119W, strain clb2, active compounds read low 0.97 | S. cerevisiae deletion strains, locus YPR141C, strain kar3, active compounds read low 0.979 | S. cerevisiae deletion strains, locus YPR163C, strain tif3, active compounds read low 0.961 | S. cerevisiae deletion strains, locus YPR167C, strain met16, active compounds read low 0.969 | S. cerevisiae deletion strains, strain wtn01, active compounds read low 0.928 | S. cerevisiae strains, strain wild type, active compounds read low 0.97
active: S. cerevisiae deletion strains, locus YKL009W, strain mrt4, active compounds read low 0.8 | S. cerevisiae deletion strains, locus YKL160W, strain elf1, active compounds read low 0.864 | S. cerevisiae deletion strains, locus YKR001C, strain vps1, active compounds read low 0.871 | S. cerevisiae deletion strains, locus YKR026C, strain gcn3, active compounds read low 0.843 | S. cerevisiae deletion strains, locus YLL026W, active compounds read low 0.344 | S. cerevisiae deletion strains, locus YLL041C, strain sdh2, active compounds read low 0.542 | S. cerevisiae deletion strains, locus YLR027C, strain aat2, active compounds read low 0.478 | S. cerevisiae deletion strains, locus YLR221C, strain rsa3, active compounds read low 0.305 | S. cerevisiae deletion strains, locus YLR258W, strain gsy2, active compounds read low 0.493 | S. cerevisiae deletion strains, locus YLR262C, strain YPT6 (second series), active compounds read low 0.726 | S. cerevisiae deletion strains, locus YLR320W, strain mms22, active compounds read low 0.647 | S. cerevisiae deletion strains, locus YLR342W, strain FKS1, active compounds read low 0.647 | S. cerevisiae deletion strains, locus YML032C, strain rad52, active compounds read low 0.868 | S. cerevisiae deletion strains, locus YML120C, strain ndi1, active compounds read low 0.171 | S. cerevisiae deletion strains, locus YMR058W, strain fet3, active compounds read low 0.749 | S. cerevisiae deletion strains, locus YMR129W, active compounds read low 0.316 | S. cerevisiae deletion strains, locus YMR205C, strain PFK2, active compounds read low 0.507 | S. cerevisiae deletion strains, locus YMR223W, strain ubp8, active compounds read low 0.889 | S. cerevisiae deletion strains, locus YNL071W, strain lat1, active compounds read low 0.208 | S. cerevisiae deletion strains, locus YNL209W, strain ssb2, active compounds read low 0.886 | S. cerevisiae deletion strains, locus YNL248C, strain rpa49, active compounds read low 0.84 | S. cerevisiae deletion strains, locus YNL298W, strain CLA4, active compounds read low 0.786 | S. cerevisiae deletion strains, locus YNL307C, strain MCK1, active compounds read low 0.744 | S. cerevisiae deletion strains, locus YNL322C, strain KRE1 (second series), active compounds read low 0.633 | S. cerevisiae deletion strains, locus YNR052C, strain pop2, active compounds read low 0.896 | S. cerevisiae deletion strains, locus YOR001W, strain rrp6, active compounds read low 0.397 | S. cerevisiae deletion strains, locus YOR070C, strain gyp1, active compounds read low 0.878 | S. cerevisiae deletion strains, locus YOR083W, strain WHI5, active compounds read low 0.866 | S. cerevisiae deletion strains, locus YOR106W, strain vam3, active compounds read low 0.442 | S. cerevisiae deletion strains, locus YOR184W, strain ser1, active compounds read low 0.774 | S. cerevisiae deletion strains, locus YOR265W, strain rbl2, active compounds read low 0.926 | S. cerevisiae deletion strains, locus YOR270C, strain vph1, active compounds read low 0.506 | S. cerevisiae deletion strains, locus YPL051W, strain arl3, active compounds read low 0.831 | S. cerevisiae deletion strains, locus YPL078C, strain atp4, active compounds read low 0.829 | S. cerevisiae deletion strains, locus YPL106C, strain sse1, active compounds read low 0.58 | S. cerevisiae deletion strains, locus YPL240C, strain hsp82, active compounds read low 0.342
